# Reference: the supplement of paper PMC6555819
# Tested on: VDR:RXRa (NR concentration 270 nM, RXRa partner concentration 90 nM)
# Test: PBM binding z-score (relative to random genomic background probes); higher = stronger binding; sequences stand for … in GC…GCGATTGACAGCGTAGAATGAAGG
# Procedure: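 Protein-binding microarray (Agilent 4x180K custom design, double-stranded 60-nt probes: 5' GC cap, 34-nt variable region, 24-nt constant primer region; full probe sequence given). Purified or IVT nuclear receptor:RXRα heterodimers (3:1 NR:RXRα, mostly 270:90 nM) or homodimers were incubated for 1 h in PBS with 2% milk and no ligand, then detected with Alexa488 antibodies. Fluorescence from o1-orientation probes (~5 replicates averaged) was converted to z-scores against 500 random hg19 background probes. Variable regions are seed direct-repeat (DR0–DR5) sites, all their single-nucleotide variants and half-site ablations.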
row,Sequence,PBM binding z-score
1,CGAACTAGATCAAGGACAGTGAATCTCCGCACGC,-0.37
2,CCGACTGGGGCGGAAAGGTTACCATACCATCCGG,1.02
3,TCTTGTCGATCAACAGGAGGTTAAGAAAGATCGA,0.427
4,CTCGAAAGGTCGTGCCCAGGTGAGTATACCAAAC,3.33
5,ACTATTAGTTGACTTAGGGCAGCCGATACGACGC,0.0476
6,CAAACTAGGTCACCGGAAGGTCAAAGTACGCATG,6.17
7,TCATATAGGTAAATGCTAGGTGACAGTCCGATCT,0.746
8,CCGACTGGGGCAGAAAGGTTACCAGACCATCCGG,0.696
9,ACTAGCTGGTCAGCTGAGGTCACACACAATTCGG,4.56
10,AGAACGAGGGCAAGGAGTTGATAGCACGGGTGGC,3.32
11,CAAACTAGGTCAAAGGTCAAAGTGGAGCCAACCA,6.72
12,CGAACTAGGTCATTTACAGGACAGTGAATAGTAA,2.14
13,CGAACTAGGTCACAACAGGACAGTGAAGGATGAT,2.16
14,ATCGAAAGGTCGAGGTGGGTATAGAGAAAGGGAA,3.34
15,GATACACGGTCAGCTAGAGGCCAGAGTATGGAAA,-0.349
16,TCTACTAGTTGAAGGGCAACCGACGAGTCCGTTT,0.635
17,GGAACGAGGGCATTCGAGTTGAAAGCATGGCGAT,3.59
18,TCTAGTTGCTCAAAGGTCACACACTCGAAATGCG,4.77
19,TCATATAGGTAAATGCTTGGTGAAAGTCCGATCT,0.808
20,ATATCTAGGTTAGCTGGGGTCATTCAGACTAGGC,6.03

row,Sequence,PBM binding z-score
1,TCTAGTTTGTCACGGAGGTCACACACGACGGGTA,4.63
2,TCATGTAGATCAACAGGAGGTTAAGAAAGATCGA,0.591
3,CCGACTGGGGCATAGGTTACCATACTCAGTACGA,-0.0526
4,TCTATTAGTTGATTAGGGCAACCAAAACAGCGGA,0.701
5,CGAACTAGGTCAAGGACAGTGCATCTCCGCACGC,2.39
6,AGTACGAGGGCAATGAGTTGATAGCACGGGTGGC,5.08
7,CCGACTGGGGCAGAAAGGTTACCATGCCATCCGG,0.756
8,TCTTGTAGATCAACATGAGGTTAAGAAAGATCGA,1.1
9,TCAGACAGGTGAAGGAAACTCAGGTACGCAGTCG,0.447
10,TCTGCTAGGTCAGTTGGTGAGCTAACGAGCTGCC,-0.377
11,TCGAGTAGGTTAGTCGGCGCATTCAGCCAACATA,-0.0837
12,TCTCGGAGGACACGAAAGGTCAGAGTTCGACATC,4.18
13,TCGAGTAGGTTAGGAGCATTCAGAATGGCGTCGA,-0.474
14,AGTTAAAGTTCATCTAGGTAACGTAAGATATGCT,4.42
15,TCATATAGGTAAACATGTGAAAGTCCGTAAGTTA,1.1
16,ATATGTAGGTTACATCCGGGTCATTAAGGCTATG,4.54
17,ACTAGCAGGCCAAGTTTGGGTCCCTCAAACAAAG,-0.796
18,CGGACTGGGGCAGAAAGGTTACCATACCATCCGG,1.33
19,TCTCGGAGGACACGAAGGTCAGGGCTTTCCAGAG,2.24
20,GATACAGGGTCAAGGCCAGAGGACGCGTATTGAT,4.11
